Hit rate of the full screen: of about 1,300 compounds, about 270 (21%) were called active. The rule behind the calls is not given here. A selection follows. Measured potencies and affinities stand elsewhere.
assay: SK-MEL-5 parental cell viability loss, dose response, orthogonal assay for MITF inhibitor project, CellTiter-Glo, cherry-picked, set 3 (AID 493240); settings: SK-MEL-5 viability, ATP luminescence (CellTiter-Glo), 24 h; series mostly up to 35 µM; activity change, negative = viability loss: at the top concentration

| Compound | activity change, negative = viability loss |
| --- | --- |
| COc1cccc(/C=C/C(=O)c2ccc3c(c2)OCCO3)c1OC | -13.2% (inactive) |
| O=C(/C=C/c1ccc2c(c1)OCCO2)c1ccccc1 | 9.59% (inactive) |
| O=C(Nc1nc2ccsc2c(=O)s1)C1CCC1 | 4.21% (inactive) |
| O=C(Nc1ccccc1Cl)c1cc(=O)c2ccccc2o1 | 3.54% (inactive) |
| Cc1ccc(-c2noc(CN3CCCCC3)n2)cc1 | 2.86% (inactive) |
| Cc1cc(C)c2c(N)c(C(=O)N/N=C/c3cccnc3)sc2n1 | 2.32% (inactive) |
| Cc1nc2ccc(NC(=O)c3ccco3)cc2nc1C | 10.6% (inactive) |
| COc1cccc(/C=N/NC(=O)c2cccs2)c1 | -10.1% (inactive) |
| CC1Cc2cc(-c3csc(N)n3)ccc2O1 (stereo not given) | -10.4% (inactive) |
| CCCCOc1ccc(-c2ncc([N+](=O)[O-])cn2)cc1 | 1.91% (inactive) |
| COC(=O)CSC1=C(C#N)C(=O)NC(c2ccccc2)S1 (stereo not given) | -11.5% (inactive) |
| COc1nc(NC2CCCCC2)nc(NC(C)(C)C)n1 | -5.55% (inactive) |
| Cc1ccc2nc(Cc3ccc(N)cc3)oc2c1 | 10.2% (inactive) |
| Cc1nc(NC(=O)/C=C/c2ccccc2)n[nH]1 | -31.4% (inactive) |
| CCCc1ccc(-c2ccc(/C=C/C(=O)O)cc2)nc1 | -10.5% (inactive) |
| [2H]C(CCOS(N)(=O)=O)c1ccc(C(C)(C)C)cc1 (stereo not given) | 2.67% (inactive) |
| CC(=O)N(C1CC(C)C(C#N)(C#N)C1(C#N)C#N)N(C)C (stereo not given) | 1.45% (inactive) |
| O=C(CC(=O)c1ccccc1)Nc1ccccn1 | -3.01% (inactive) |
| Cc1cccnc1NC(=O)NC(=O)c1ccc(C(C)(C)C)s1 | -6.04% (inactive) |
| COc1ccc(NC(=O)c2cc3ccccc3oc2=O)c(OC)c1 | -5.28% (inactive) |
| NNC(=O)Cn1c(SCc2ccccc2)nc2ccccc21 | -2.77% (inactive) |
| CCCCOc1ccc(-c2nnn(C(C)(C)C(=O)OC)n2)cc1 | -8.4% (inactive) |
| CCSc1nnc(NC(=O)C2CCCCC2)s1 | 4.55% (inactive) |

| Compound | activity change, negative = viability loss |
| --- | --- |
| COCc1cc(C)nc2sc(C(=O)Nc3ccc(OC)cc3)c(N)c12 | 14.4% (inactive) |
| CCN(CC)c1ccc(/C=N/NC(=O)c2cccc(S(=O)(=O)N3CCOCC3)c2)c(O)c1 | -8.61% (inactive) |
| O=C(N/N=C\c1ccc([N+](=O)[O-])o1)C1COc2ccccc2O1 (stereo not given) | -18.3% (inactive) |
| Clc1ccc(-c2noc(CN3CCOCC3)n2)cc1 | 3.11% (inactive) |
| COc1ccc(-c2cc(-c3ccccc3)c(C#N)c(S(C)=O)n2)cc1 (stereo not given) | -46.7% (inactive) |
| COc1ccc(-c2nc3n(c2C)Cc2ccccc2-3)cc1 | -11.2% (inactive) |
| CC(C)(C)c1ccc(C(=O)Nc2sc3c(c2C(=O)O)CCC3)cc1 | 0.132% (inactive) |
| Cc1ccc(-n2ncc3c(SCC(N)=O)ncnc32)cc1C | 7.62% (inactive) |
| CC(/C=C1\SC(=O)N(CCCC(=O)O)C1=O)=C\c1ccccc1 | -4.09% (inactive) |
| Cc1cc(C)n(CCC(=O)N/N=C/c2c(O)ccc3ccccc23)n1 | -39.9% (inactive) |
| COc1ccc2nc(N3CCN(C(=O)c4ccc([N+](=O)[O-])o4)CC3)sc2c1 | -6.21% (inactive) |
| Cc1cccc(NC(=O)CNC(=O)Cn2ncc(Cl)c(Cl)c2=O)c1C | -31.9% (inactive) |
| C/C(=N\Nc1nccnc1Cl)c1ccc(O)c(C)c1 | -1.97% (inactive) |
| CCOC(=O)c1c(C)[nH]c(C)c1C(=O)COC(=O)c1ccc([N+](=O)[O-])s1 | -27.8% (inactive) |
| O=C(c1ccc([N+](=O)[O-])s1)N1CCCc2ccccc21 | -14.3% (inactive) |
| CCOC(=O)C(=Cc1ccc(-n2ccnc2)cc1)C(=O)OCC | -27.7% (inactive) |
| NC(=O)C1CCN(C2=C(NS(=O)(=O)c3ccc(Br)cc3)C(=O)c3ccccc3C2=O)CC1 | -30.2% (inactive) |
| Cc1ccc(C(CNS(=O)(=O)c2ccc(Br)cc2)N2CCN(C)CC2)cc1 (stereo not given) | -3.91% (inactive) |
| Cc1cc(N2CCOCC2)ccc1/C=C\[N+](=O)[O-] | -36.5% (inactive) |
| COc1cc2c(c(OC)c1OC)-c1ccc(N(C)CC(OC)OC)c(=O)cc1[C@@H](NC(C)=O)CC2 | 3.07% (inactive) |
| Nc1ccc2c(c1)OC1(CCCC1)O2 | -9.31% (inactive) |
| COc1cc(OC)cc(C(=O)N[C@H](C(=O)Nc2nc3ccccc3[nH]2)C(C)C)c1 | -17.1% (inactive) |
| Oc1c(CN2CCCC2)cc(COCc2ccccc2)c2cccnc12 | -13.9% (inactive) |

| Compound | activity change, negative = viability loss |
| --- | --- |
| CN(C)C1CCN(Cc2cc(COCc3ccccc3)c3cccnc3c2O)C1 (stereo not given) | -38.2% (inactive) |
| COc1cccc(NC(=O)c2cc3c(=O)n4ccccc4nc3n(CC(C)C)c2=N)c1 | -0.783% (inactive) |
| Cc1ccc(NC(=O)c2cc3cccc([N+](=O)[O-])c3[nH]2)cc1 | -7.95% (inactive) |
| CCN=c1scc(-c2ccco2)n1/N=C/c1ccc(O)cc1 | -7.86% (inactive) |
| CC(C)CC(=O)/C=C/n1c(=S)oc2ccccc21 | -34.5% (inactive) |
| CCC(=O)Nc1cc2nn(-c3ccc(C)cc3)nc2cc1C | 2.93% (inactive) |
| Cc1cc(N2CCOCC2)n2ncc(-c3ccccc3Cl)c2n1 | -5.33% (inactive) |
| O=C(CCl)N(Cc1cc(=O)[nH]c2ccccc12)c1ccccc1 | -28.8% (inactive) |
| CCNc1nc(N)c(C(=O)c2ccc(Cl)s2)s1 | 12.4% (inactive) |
| CN(C)c1ccc(CNc2ccccn2)cc1 | 10.9% (inactive) |
| CN(C)c1ccc(NC(=S)c2ccccn2)cc1 | -42.3% (inactive) |
| O=C1c2ccccc2C(=O)c2c1ncn2-c1ccccc1 | -48% (inactive) |
| Cc1c(/C=C/C(=O)c2ccc(Cl)s2)cnn1C | 3.62% (inactive) |
| CC1CN(N=Cc2ccc([N+](=O)[O-])o2)C(=N)O1 (stereo not given) | -22.3% (inactive) |
| C#Cc1cccc(NC(=O)CSc2nnc(-c3ccc(C(F)(F)F)cn3)o2)c1 | -9.72% (inactive) |
| Cc1nc(NCCOc2ccccc2)sc1C(=O)Nc1ccccc1 | -18.4% (inactive) |
| COc1ccc(NC(=O)c2cc(-c3ccccc3Cl)on2)cc1 | 0.072% (inactive) |
| CCOC(=O)c1sc(-c2ccccc2)cc1N | -0.468% (inactive) |
| CCOC(=O)c1cnc2c(ccc3ccccc32)c1N | 5.07% (inactive) |
| Cc1cc(/C(N)=N/OC(=O)Nc2ccc(Cl)cc2)no1 | -5.54% (inactive) |
| COc1ccc(NCc2nc3ccccc3n2C)cc1 | -16.6% (inactive) |
| CC(=O)c1cccc(Nc2nc(-c3cccnc3)cs2)c1 | -9.94% (inactive) |
| CC(C)N1C/C(=C/c2cccnc2)C(=O)/C(=C/c2cccnc2)C1 | -39% (inactive) |

| Compound | activity change, negative = viability loss |
| --- | --- |
| CN1C/C(=C/c2cccnc2)C(=O)/C(=C/c2cccnc2)C1 | 4.84% (inactive) |
| C=CCn1c(C)cc(C(=O)Cn2ncc(Cl)c(Cl)c2=O)c1C | -18.1% (inactive) |
| O=C(NC1=NCCS1)C1COc2ccccc2O1 (stereo not given) | -31.3% (inactive) |
| COc1c(C)cccc1C(=O)Nc1ccc(N2CCN(S(C)(=O)=O)CC2)cc1 | -1.04% (inactive) |
| Cc1c(C(=O)N(CCO)Cc2ccccc2)oc2c(F)cccc12 | -10.7% (inactive) |
| CCC1CCCCN1CCCNC(=O)c1cn(CC)c2ccc(S(=O)(=O)N(C)C3CCCCC3)cc2c1=O (stereo not given) | -0.846% (inactive) |
| COc1cc2ccccc2cc1C(=O)Nc1ccc(N2CCN(C)CC2)cc1 | 2.4% (inactive) |
| Cc1ccc(-c2nc(-c3ccncc3)no2)cc1C | -17.9% (inactive) |
| CCOc1ccc(NC(=O)c2ccc3snnc3c2)cc1 | -0.311% (inactive) |
| Nc1ccccc1SC1CC(=O)N(c2ccc3c(c2)OCCO3)C1=O (stereo not given) | -5.81% (inactive) |
| O=C(Nc1ccc([N+](=O)[O-])cc1)c1ccccc1 | 6.09% (inactive) |
| O=C(O)c1ccc(C(=O)Nc2ccc(F)cc2)cc1 | -7.29% (inactive) |
| COc1ccc2c(C)nc(Nc3nc(-c4ccccc4)cc(=O)[nH]3)nc2c1 | -25.4% (inactive) |
| O=C(Cn1cc(/C=C\[N+](=O)[O-])c2ccccc21)Nc1ccccc1 | -48.7% (inactive) |
| Oc1cc(NCc2cccnc2)ccc1-c1nc2ccccc2o1 | -11.7% (inactive) |
| NCCN1C(=O)S/C(=C\c2ccc3c(c2)OCO3)C1=O | -12.1% (inactive) |
| O=C(COC(=O)C1=COCCO1)Nc1c(F)cccc1F | 6.41% (inactive) |
| O=C(C[n+]1cccc2ccccc21)c1ccc([N+](=O)[O-])cc1 | -22.8% (inactive) |
| Cc1ccccc1Cn1c(=N)n(CC(=O)c2ccc([N+](=O)[O-])cc2)c2ccccc21 | -79.6% (inactive) |
| N=c1n(CC(=O)c2ccc([N+](=O)[O-])cc2)c2ccccc2n1Cc1ccccc1 | -17.9% (inactive) |
| N=c1n(CC(=O)c2ccc([N+](=O)[O-])cc2)c2ccccc2n1Cc1ccccc1Cl | -29.3% (inactive) |
| CC(NC(=O)C12CC3CC(CC(C3)C1)C2)C(=O)NN=Cc1ccc([N+](=O)[O-])o1 (stereo not given) | -22% (inactive) |
| Cc1ccc(-n2nnnc2Sc2nc([N+](=O)[O-])nn2C)c(C)c1 | -15.4% (inactive) |

| Compound | activity change, negative = viability loss |
| --- | --- |
| O=C(O)c1cccc(COc2ccccc2Cl)c1 | -19.5% (inactive) |
| COc1ccc(O)c(/C=N/NC(=O)c2ccc(CSc3nc(C)cc(C)n3)cc2)c1 | -14.4% (inactive) |
| O=C(COc1ccc2c(c1)CCC2)N1CCc2ccccc21 | -5.75% (inactive) |
| O=S(=O)(c1ccc(F)cc1)c1snnc1-c1ccccc1 | -23.4% (inactive) |
| COC(=O)c1ccc(Nc2cc(C)nc3ccc(C)cc23)cc1 | -11.8% (inactive) |
| CCOc1ccc2nc(C)cc(Nc3cccc([N+](=O)[O-])c3)c2c1 | -33.6% (inactive) |
| COc1ccc(NC(=O)CCC(=O)N/N=C/c2ccc([N+](=O)[O-])s2)cc1 | -48.4% (inactive) |
| COc1ccc(NC(C)C(=O)N/N=C/c2ccc([N+](=O)[O-])s2)cc1 (stereo not given) | -41.7% (inactive) |
| O=[N+]([O-])c1c(NCCCO)cc(Sc2ccc(Cl)cc2)c2nonc12 | -31.4% (inactive) |
| O=C(NCc1ccccc1)C(=O)Nc1cccc(C(=O)O)c1 | -1.43% (inactive) |
| O=C(c1cc2ccccc2oc1=O)N(Cc1ccccc1)C1CCS(=O)(=O)C1 (stereo not given) | 4.69% (inactive) |
| CC(=O)NC1=C(N(C)C2CCS(=O)(=O)C2)C(=O)c2ccccc2C1=O (stereo not given) | -33.7% (inactive) |
| O=C(NC1CCCCC1)C(c1cccnc1)N(C(=O)CCl)c1ccc(F)cc1 (stereo not given) | -20.8% (inactive) |
| O=C(NC1CCCCC1)C(c1cccnc1)N(C(=O)CCl)c1cccc(Cl)c1 (stereo not given) | -3.27% (inactive) |
| CCC(=O)NC(c1ccccc1OC)c1ccc2cccnc2c1O (stereo not given) | -31.5% (inactive) |
| Cc1ccc(C(=O)c2no[n+]([O-])c2C(=O)c2ccc(C)cc2)cc1 | -2.85% (inactive) |
| Cc1ccc(NC(=O)C2CCN(S(=O)(=O)c3c(C)noc3/C=C/c3ccco3)CC2)nc1 | -24.4% (inactive) |
| Cc1[nH]nc(Nc2ccc(Br)cc2)c1[N+](=O)[O-] | -19.7% (inactive) |
| CC(C)(C)c1ccc(-c2noc(CCC(=O)NCC3CCCO3)n2)cc1 (stereo not given) | -3.92% (inactive) |
| Cn1cccc1-c1cc(C(=O)N/N=C/c2cc(Br)ccc2O)[nH]n1 | -8.57% (inactive) |
| O=C(N/N=C/c1cc(Br)ccc1O)c1ccncc1 | -10% (inactive) |
| Oc1ccccc1/C=N/Nc1cccc2cccnc12 | -8.91% (inactive) |
| O=C(CCCCC(=O)NN=Cc1ccccc1O)NN=Cc1ccccc1O | -10.5% (inactive) |
